This is part of a sample that, as a whole, favours compounds with a hit. Of some 83,000 tested, about 20% had one in any assay.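 Growth was measured after 48 h exposure to one concentration of compound in 96-well plates. Values under 10 count as active.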 A number with no mark means an inactive call. The source made the active and inactive calls.
Experiments:
Assay in all cases: NCI-60 one-dose screen, 48 h (100 = growth as untreated, 0 = no growth, -100 = all killed)
Conditions in all cases: 10 µM unless noted
SR leukemia = tested on: SR leukemia
RPMI-8226 leukemia = tested on: RPMI-8226 leukemia
OVCAR-8 ovarian = tested on: OVCAR-8 ovarian
OVCAR-5 ovarian = tested on: OVCAR-5 ovarian
OVCAR-4 ovarian = tested on: OVCAR-4 ovarian
SK-OV-3 ovarian = tested on: SK-OV-3 ovarian
IGROV1 ovarian = tested on: IGROV1 ovarian
OVCAR-3 ovarian = tested on: OVCAR-3 ovarian
HS 578T breast = tested on: HS 578T breast
NCI/ADR-RES ovarian = tested on: NCI/ADR-RES ovarian
T-47D breast = tested on: T-47D breast
BT-549 breast = tested on: BT-549 breast
MDA-MB-435 melanoma = tested on: MDA-MB-435 melanoma
SW-620 colon = tested on: SW-620 colon
MCF7 breast = tested on: MCF7 breast
HCT-116 colon = tested on: HCT-116 colon
HCC-2998 colon = tested on: HCC-2998 colon
KM12 colon = tested on: KM12 colon

SMILES | growth (SR leukemia) | growth (RPMI-8226 leukemia) | growth (OVCAR-8 ovarian) | growth (OVCAR-5 ovarian) | growth (OVCAR-4 ovarian) | growth (SK-OV-3 ovarian) | growth (IGROV1 ovarian) | growth (OVCAR-3 ovarian) | growth (HS 578T breast) | growth (NCI/ADR-RES ovarian) | growth (T-47D breast) | growth (BT-549 breast) | growth (MDA-MB-435 melanoma) | growth (SW-620 colon) | growth (MCF7 breast) | growth (HCT-116 colon) | growth (HCC-2998 colon) | growth (KM12 colon)
Nc1ncnc2c1c(-c1ccc(Oc3ccccc3)cc1)nn2C[C@H]1SSC[C@H]1O | -40% (active) | 42.8% | 20.5% | 64.1% | 25.6% | -20.8% (active) | -26.5% (active) | -9.53% (active) | 21.6% | 22.4% | -20.6% (active) | 38.9% | -74.6% (active) | 69.2% | -53.9% (active) | -69.3% (active) | 11.2% | 9.93% (active)
CC[C@@]1(O)C(=O)OCc2c1cc1n(c2=O)Cc2c-1nc1ccccc1c2/C=N/OC(C)(C)C | -6.28% (active) | -2.84% (active) | 3.32% (active) | 10.5% | 30.1% | -15.7% (active) | 8.28% (active) | -27.3% (active) | 33% | 1.09% (active) | 2.25% (active) | -7.82% (active) | 13.5% | 11.5% | 2.42% (active) | 3.24% (active) | 6.39% (active) | 1.96% (active)
CN(C)CCS(=O)(=O)Nc1cc(-c2ccc3ncnc(Nc4ccc(F)c(Cl)c4)c3c2)cnc1Cl | -29.1% (active) | -39.9% (active) | 13.7% | -22.4% (active) | 19.3% | -42.7% (active) | -23.7% (active) | -87% (active) | -7.53% (active) | 14.9% | -27% (active) | -17.9% (active) | -47.6% (active) | -22.7% (active) | 8.88% (active) | -21.5% (active) | -83.7% (active) | -56.3% (active)
O=C1/C(=C/c2cccc3cnccc23)Cc2cc(F)ccc21 | 84.6% | 85.9% | 96.1% | 108% | 77% | 76.9% | 85.9% | 109% | 109% | 90.7% | 42.7% | 89% | 101% | 101% | 58.9% | 80.7% | 106% | 92.1%
CCCCCCCC(=O)SCC/C=C/[C@@H]1CC(=O)NCc2nc(cs2)C2=N[C@@](C)(CS2)C(=O)N[C@@H](C(C)C)C(=O)N1 | 6.51% (active) | -6.34% (active) | 5.08% (active) | 22.5% | 31% | -4.42% (active) | 0.908% (active) | -7.56% (active) | 11.5% | 84.5% | -25.6% (active) | 40.1% | 6.04% (active) | 26.9% | 13.2% | -30.3% (active) | -6.96% (active) | 8.82% (active)
Cc1cccc(CC(=O)c2ccccc2)n1 | 94.4% | 89.4% | 91.8% | 83.8% | 90% | 92.2% | 97% | 105% | 91% | 75.7% | 94.2% | 111% | 99% | 91.3% | 92% | 90.5% | 94.6% | 88.1%
COc1ccc(-c2nnc(SCC(=O)Nc3ccc(C(=O)/C=C/c4ccc(Cl)cc4)cc3)o2)cc1OC | 24.2% | 59.4% | 37.4% | 90.5% | -17.1% (active) | 87.4% | 70.4% | 106% | 102% | 38.4% | 90.1% | 57.3% | 81.1% | 101% | 57.5% | 75.6% | 96% | 97.9%
Cc1cc(Nc2ccc(Cl)c(Cl)c2)nc(N)n1 | 78% | 80.9% | 107% | 105% | 92.8% | 105% | 114% | 98.9% | 92.6% | 98.3% | 79.5% | 94.4% | 98.3% | 97.7% | 84.4% | 86.4% | 113% | 91.3%
Cc1[nH]c2ccc(F)cc2c1CCNC(=O)C1CCN(C(=O)c2ccc(-c3ccccc3)cc2)CC1 | 8.16% (active) | 44.5% | 56.3% | 90.1% | 44.7% | 63.8% | 67.1% | 63.8% | 72.7% | 49.6% | -32.2% (active) | 40.8% | 56.8% | 69.3% | 16.5% | 32.5% | 57% | 43.3%
CN(C)c1ncc(C#Cc2c(F)cccc2F)c2ccccc12 | 83.8% | 68.1% | 93.7% | 99.8% | 85.3% | 89.3% | 48.2% | 88.4% | 108% | 92.9% | 36% | 95.7% | 105% | 97.7% | 28.5% | 80.1% | 97.6% | 98%
COCCNC(C(=O)c1ccccc1)c1ccccc1 (centres undefined) | 109% | 98.4% | 97.7% | 95.1% | 105% | 101% | 102% | 104% | 100% | 107% | 92.1% | 97.6% | 103% | 101% | 95.3% | 99.9% | 107% | 104%
CCn1c(C)nc([N+](=O)[O-])c1Sc1nc(N)nc2nc[nH]c12 | 16.6% | 3.41% (active) | 24.1% | 31.7% | 47.4% | 5.32% (active) | 77.5% | 24.5% | 50.4% | 25.5% | 44.8% | 47.9% | 25.3% | 39.4% | 14.5% | 16% | 30.6% | 21.2%
CCN(CC)CCC(C(=O)O)(c1ccccc1)c1ccccc1 | 95.7% | 104% | 113% | 106% | 102% | 92% | 102% | 110% | 95.3% | 97.8% | 77.7% | 95.6% | 98.3% | 97.9% | 91.8% | 90.9% | 106% | 100%
CCCCCCCCCCCCCCCCNc1ccccc1 | 75.1% | 52.5% | 91.8% | 115% | 105% | 103% | 91.6% | 104% | 108% | 104% | 88.6% | 71.7% | 111% | 108% | 90.1% | 101% | 105% | 88.7%
CC(C)(CCN=C(N)Nc1ccccn1)c1ccc(C(F)(F)F)cc1 | -41.3% (active) | -46.9% (active) | 15.7% | 37.4% | 22.3% | 42.5% | 11.9% | 32.1% | 62.1% | 31.4% | -29.7% (active) | 32.2% | 18.7% | -11.2% (active) | -11.2% (active) | -45% (active) | -25.1% (active) | 13.5%
Cc1c(C(C)(C)C)cc(C(C)(C)C)c2c1CN(C)CO2 | 103% | 110% | 105% | 110% | 105% | 102% | 114% | 102% | 105% | 99.5% | 104% | 110% | 113% | 117% | 99.8% | 104% | 101% | 113%
O[C@@H]1CCO[C@H](c2ccc3ccccc3c2)C1 | 95.7% | 96.4% | 106% | 110% | 105% | 108% | 107% | 106% | 100% | 106% | 89.4% | 105% | 106% | 105% | 103% | 96.6% | 98.6% | 104%
CC1CCC(C(C)C)C(NN)C1 (centres undefined) | 103% | 104% | 92.8% | 107% | 111% | 91.8% | 109% | 113% | 102% | 106% | 80.2% | 105% | 110% | 104% | 100% | 106% | 97.9% | 105%

— PubChem BioAssay (NCI)
